Among the data in PubChem BioAssay (NCI) are growth values, retold here.

Test systems include NCI-H23 lung; NCI-H226 lung; NCI-H322M lung; HOP-62 NSCLC; NCI-H460 lung; HOP-92 NSCLC; NCI-H522 lung; A549/ATCC NSCLC; 786-0 renal; COLO 205 colon; DU-145 prostate; K-562 leukemia; MALME-3M melanoma; MDA-MB-231 breast; RXF 393 renal; SF-268 CNS; SF-295 CNS; SF-539 CNS; UACC-257 melanoma; M14 melanoma.
Test in all cases: NCI-60 one-dose screen, 48 h (100 = growth as untreated, 0 = no growth, -100 = all killed)
Common to all, as to settings: 10 µM unless noted

This is part of a sample that, as a whole, favours compounds with a hit. Of some 83,000 tested, about 20% had one in any assay.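 Single-concentration screen, 48 h exposure, 96-well plates. Endpoint: percent growth. Below 10 = active.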 Unmarked numbers belong to inactive results. Calls of active or inactive are those of the source.

Consider `N#C/C(C(=O)c1ccccc1)=C1/C(=O)Nc2ccccc21`, for which the growth in the assay with NCI-H23 lung was 102%; in the assay with NCI-H226 lung, 104%; in the assay with NCI-H322M lung, 100%; with HOP-62 NSCLC, 86.3%; in the assay with NCI-H460 lung, 106%; in the assay on HOP-92 NSCLC it was 105%. Besides, the growth is 97.6% in the assay on NCI-H522 lung; 106% in the assay with A549/ATCC NSCLC; 6.59% (active) in the assay on 786-0 renal; 105% in the assay on COLO 205 colon; 105% with DU-145 prostate; 88.6% in the assay on K-562 leukemia. Moreover, the growth with MALME-3M melanoma was 108%; with MDA-MB-231 breast, 93.2%; with RXF 393 renal, 113%; in the assay on SF-268 CNS it was 95.7%; in the assay on SF-295 CNS it was 98.5%; with SF-539 CNS, 97.3%. Moreover, the growth in the assay on UACC-257 melanoma was 95.4%; with M14 melanoma, 35.6%.

`NC(=O)CC1C=CCC1` (stereo not given): the growth in the assay on NCI-H23 lung is 94.5%; in the assay with NCI-H226 lung it was 99.4%; with NCI-H322M lung, 108%; with HOP-62 NSCLC it was 103%; in the assay with NCI-H460 lung, 101%; in the assay on HOP-92 NSCLC, 106%. Moreover, the growth in the assay with NCI-H522 lung is 97.9%; in the assay on A549/ATCC NSCLC it was 80.1%; in the assay with 786-0 renal, 96.5%; in the assay with COLO 205 colon, 114%; in the assay with DU-145 prostate, 102%; in the assay with K-562 leukemia, 96%. The growth in the assay on MALME-3M melanoma is 97.8%; in the assay on MDA-MB-231 breast, 102%; with RXF 393 renal it was 111%; with SF-268 CNS, 102%; in the assay on SF-295 CNS it was 98.3%; with SF-539 CNS it was 93.3%. In addition, the growth in the assay on UACC-257 melanoma is 90.4%; in the assay on M14 melanoma, 102%.

Turning to `CCCCC1COc2cccc3c2N1C=C/C3=C\C(=O)n1ccc2ccccc21` (stereo not given), the growth in the assay on NCI-H23 lung was 76.5%; in the assay with NCI-H226 lung, 84%; in the assay on NCI-H322M lung, 96.4%; with HOP-62 NSCLC, 79.2%; with NCI-H460 lung it was 88.2%; in the assay on HOP-92 NSCLC it was 63.3%. The growth with NCI-H522 lung is 56%; in the assay on A549/ATCC NSCLC it was 78.7%; in the assay on 786-0 renal, 90.1%; in the assay with COLO 205 colon, 91%; in the assay with DU-145 prostate it was 99.1%; in the assay with K-562 leukemia it was 19.2%. Further, the growth is 69.3% in the assay with MALME-3M melanoma; 85.1% with MDA-MB-231 breast; 87% in the assay on RXF 393 renal; 94.5% in the assay with SF-268 CNS; 80.7% with SF-295 CNS; 97.2% in the assay with SF-539 CNS. For the same compound, the growth is 85.6% with UACC-257 melanoma and 56% in the assay on M14 melanoma.

For `Nc1cc(N)c(N=Nc2ccc(S(=O)(=O)O)cc2)cc1N=Nc1ccc(-c2ccc(N=Nc3ccc(O)c(C(=O)O)c3)cc2)cc1`, the growth in the assay with NCI-H23 lung is 95.7%; in the assay on NCI-H226 lung, 92.2%; in the assay with NCI-H322M lung, 101%; with HOP-62 NSCLC, 98.8%; in the assay with NCI-H460 lung, 105%; in the assay on HOP-92 NSCLC, 108%. Moreover, the growth is 98.2% in the assay with NCI-H522 lung; 101% with A549/ATCC NSCLC; 105% in the assay on 786-0 renal; 109% in the assay with COLO 205 colon; 111% in the assay with DU-145 prostate; 108% with K-562 leukemia. The growth is 93.2% in the assay on MALME-3M melanoma; 100% with MDA-MB-231 breast; 124% in the assay on RXF 393 renal; 104% in the assay with SF-268 CNS; 103% with SF-295 CNS; 100% with SF-539 CNS. In addition, the values for the growth in the assay on UACC-257 melanoma and in the assay on M14 melanoma were 101% and 99.8%, respectively.

As to `COc1ncc(-c2ccc3nccc(C#CCCCCC(=O)O)c3c2)cc1NS(=O)(=O)c1ccc(F)cc1F`, the growth with NCI-H23 lung is 44%; in the assay on NCI-H226 lung it was 46.4%; in the assay on NCI-H322M lung it was 18.3%; with HOP-62 NSCLC it was 29.9%; in the assay with NCI-H460 lung it was 12.3%; in the assay with HOP-92 NSCLC, -21.7% (active). The growth was 43.4% with NCI-H522 lung; 14.8% with A549/ATCC NSCLC; 3.82% (active) in the assay on 786-0 renal; 28.6% in the assay with COLO 205 colon; 40.9% in the assay with DU-145 prostate; 78.6% in the assay with K-562 leukemia. Besides, the growth was -21.4% (active) in the assay with MALME-3M melanoma; 41.9% in the assay with MDA-MB-231 breast; -20% (active) in the assay on RXF 393 renal; 36.5% with SF-268 CNS; 6.94% (active) in the assay with SF-295 CNS; -9.14% (active) in the assay with SF-539 CNS. For the same compound, the growth in the assay with UACC-257 melanoma was -2.67% (active); in the assay on M14 melanoma, 13.9%.

With `COc1ccc2nc3ccccc3c(NCCNCCO)c2c1`, the growth was -40.3% (active) in the assay with NCI-H23 lung; -10.8% (active) in the assay on NCI-H226 lung; -25% (active) in the assay with NCI-H322M lung; -6.96% (active) in the assay with HOP-62 NSCLC; -41.3% (active) in the assay with NCI-H460 lung; -10.7% (active) with HOP-92 NSCLC. For the same compound, the growth with NCI-H522 lung is -48.7% (active); with A549/ATCC NSCLC, -27% (active); in the assay with 786-0 renal, 3.89% (active); in the assay with COLO 205 colon, -75.3% (active); in the assay on DU-145 prostate, -31.2% (active); in the assay with K-562 leukemia it was 18.9%. The growth with MALME-3M melanoma was -65.5% (active); in the assay on MDA-MB-231 breast, -18.9% (active); in the assay on RXF 393 renal, -63% (active); with SF-268 CNS, -27.9% (active); in the assay with SF-295 CNS, -18.4% (active); with SF-539 CNS, -11.1% (active). Moreover, the growth with UACC-257 melanoma is -50% (active); in the assay with M14 melanoma, -87.3% (active).

Take `COc1cc(/C=C/C(=O)/C=C/c2ccc(-n3ccnc3C)cc2)ccc1O`: the growth is 64% in the assay with NCI-H23 lung; 89.1% in the assay with NCI-H226 lung; 100% in the assay with NCI-H322M lung; 88.5% with HOP-62 NSCLC; 81.2% in the assay on NCI-H460 lung; 95.1% with HOP-92 NSCLC. Moreover, the growth with NCI-H522 lung is 81.4%; in the assay on A549/ATCC NSCLC, 62.1%; in the assay on 786-0 renal, 97.2%; in the assay on COLO 205 colon, 60.1%; in the assay with DU-145 prostate it was 54%; in the assay with K-562 leukemia, 13.2%. Besides, the growth is 101% with MALME-3M melanoma; 97.1% in the assay with MDA-MB-231 breast; 47.8% in the assay with RXF 393 renal; 49.9% in the assay on SF-268 CNS; 84.3% in the assay on SF-295 CNS; -0.75% (active) with SF-539 CNS. Also, the results for the growth with UACC-257 melanoma and with M14 melanoma were 89.3% and 111%, respectively.

In the case of `O=C(N[C@@H]1CCCc2ccccc21)[C@H](CCC(=O)N1CCN(C2CCCCC2)CC1)N1C(=O)[C@@H](N2C(=O)OC[C@@H]2c2ccccc2)[C@H]1/C=C/c1ccccc1`, the growth in the assay on NCI-H23 lung is 57.7%; in the assay on NCI-H226 lung, 64.4%; in the assay with NCI-H322M lung, 34.6%; in the assay on HOP-62 NSCLC, 61.3%; with NCI-H460 lung, 29.4%; with HOP-92 NSCLC, 2.75% (active). The growth was 52.3% with NCI-H522 lung; 28% with A549/ATCC NSCLC; 42.1% in the assay with 786-0 renal; 34.4% in the assay on COLO 205 colon; 57.9% in the assay on DU-145 prostate; 14.6% in the assay with K-562 leukemia. For the same compound, the growth with MALME-3M melanoma was -41.1% (active); in the assay on MDA-MB-231 breast it was 16.4%; in the assay with RXF 393 renal, 23%; in the assay with SF-268 CNS, 15.8%; in the assay with SF-295 CNS it was 30.3%; with SF-539 CNS, 4.65% (active). Also, the growth was 10.7% in the assay with UACC-257 melanoma and 14.2% in the assay with M14 melanoma.
